Measured values: the supplement of paper PMC10849652
About 8,800 targets were measured; listed, in parts, are those with a hit and a random draw of the rest. About 0.5% of all pairs of compound and target were hits.

Chain of UniProt Q86U06 (Q86U06 whole entry, looked up): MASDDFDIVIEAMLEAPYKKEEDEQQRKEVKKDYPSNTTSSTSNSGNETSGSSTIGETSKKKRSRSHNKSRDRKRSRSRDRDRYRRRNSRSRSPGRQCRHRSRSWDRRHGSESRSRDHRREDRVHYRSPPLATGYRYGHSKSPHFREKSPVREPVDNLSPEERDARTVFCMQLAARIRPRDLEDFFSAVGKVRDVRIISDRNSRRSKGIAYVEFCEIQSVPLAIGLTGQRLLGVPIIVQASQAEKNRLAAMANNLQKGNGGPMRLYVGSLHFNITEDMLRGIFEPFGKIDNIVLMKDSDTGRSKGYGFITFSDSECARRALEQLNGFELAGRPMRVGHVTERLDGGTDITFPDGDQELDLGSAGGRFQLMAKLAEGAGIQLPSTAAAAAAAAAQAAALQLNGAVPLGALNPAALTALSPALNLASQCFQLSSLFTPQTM
Chain of UniProt P55735 (P55735 whole entry, looked up): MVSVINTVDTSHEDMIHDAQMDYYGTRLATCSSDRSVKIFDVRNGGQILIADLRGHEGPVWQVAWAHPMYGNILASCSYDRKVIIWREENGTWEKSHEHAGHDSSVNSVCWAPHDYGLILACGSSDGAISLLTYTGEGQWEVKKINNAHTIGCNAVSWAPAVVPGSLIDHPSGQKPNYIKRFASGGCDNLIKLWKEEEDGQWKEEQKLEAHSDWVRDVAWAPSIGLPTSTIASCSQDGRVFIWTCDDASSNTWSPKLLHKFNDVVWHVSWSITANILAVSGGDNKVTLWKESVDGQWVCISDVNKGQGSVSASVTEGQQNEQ
Chain of UniProt P38159 (P38159 whole entry, looked up): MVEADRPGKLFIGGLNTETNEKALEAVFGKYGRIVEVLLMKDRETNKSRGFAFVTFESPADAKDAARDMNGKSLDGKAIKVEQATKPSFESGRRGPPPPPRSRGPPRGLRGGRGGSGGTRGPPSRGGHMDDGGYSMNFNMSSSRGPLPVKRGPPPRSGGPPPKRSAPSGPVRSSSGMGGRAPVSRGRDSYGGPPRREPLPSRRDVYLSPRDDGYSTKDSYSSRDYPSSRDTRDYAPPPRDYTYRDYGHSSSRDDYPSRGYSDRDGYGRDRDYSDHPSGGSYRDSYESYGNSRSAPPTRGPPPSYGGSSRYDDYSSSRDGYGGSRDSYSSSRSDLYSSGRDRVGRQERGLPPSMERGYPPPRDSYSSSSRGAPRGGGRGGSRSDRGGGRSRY
Chain of UniProt Q8NC42 (Q8NC42 whole entry, looked up): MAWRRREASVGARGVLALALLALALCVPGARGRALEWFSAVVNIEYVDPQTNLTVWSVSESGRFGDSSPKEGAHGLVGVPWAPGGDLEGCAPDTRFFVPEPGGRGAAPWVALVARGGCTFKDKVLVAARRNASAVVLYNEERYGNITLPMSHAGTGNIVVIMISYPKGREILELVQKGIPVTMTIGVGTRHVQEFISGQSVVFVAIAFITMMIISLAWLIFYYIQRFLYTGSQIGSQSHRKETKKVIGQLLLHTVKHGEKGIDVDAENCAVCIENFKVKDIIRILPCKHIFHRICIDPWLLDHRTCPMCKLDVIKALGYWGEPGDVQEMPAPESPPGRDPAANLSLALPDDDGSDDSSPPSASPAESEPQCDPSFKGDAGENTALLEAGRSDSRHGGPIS
Chain of UniProt Q8IYW5 (Q8IYW5 whole entry, looked up): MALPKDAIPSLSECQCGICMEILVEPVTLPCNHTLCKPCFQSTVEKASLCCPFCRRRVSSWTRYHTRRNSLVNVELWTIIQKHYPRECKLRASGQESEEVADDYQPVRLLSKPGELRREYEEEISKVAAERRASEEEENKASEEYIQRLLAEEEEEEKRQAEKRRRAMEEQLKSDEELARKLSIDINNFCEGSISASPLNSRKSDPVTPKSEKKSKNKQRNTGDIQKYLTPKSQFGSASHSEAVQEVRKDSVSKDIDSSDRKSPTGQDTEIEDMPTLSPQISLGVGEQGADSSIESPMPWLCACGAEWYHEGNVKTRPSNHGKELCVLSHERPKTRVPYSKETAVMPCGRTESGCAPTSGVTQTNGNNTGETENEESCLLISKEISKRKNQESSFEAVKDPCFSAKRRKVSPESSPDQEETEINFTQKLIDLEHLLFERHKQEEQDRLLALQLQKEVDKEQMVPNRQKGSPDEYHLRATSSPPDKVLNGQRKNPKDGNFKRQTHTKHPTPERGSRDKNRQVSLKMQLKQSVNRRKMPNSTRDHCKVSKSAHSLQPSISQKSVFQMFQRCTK
Chain of UniProt Q5TBB1 (Q5TBB1 whole entry, looked up): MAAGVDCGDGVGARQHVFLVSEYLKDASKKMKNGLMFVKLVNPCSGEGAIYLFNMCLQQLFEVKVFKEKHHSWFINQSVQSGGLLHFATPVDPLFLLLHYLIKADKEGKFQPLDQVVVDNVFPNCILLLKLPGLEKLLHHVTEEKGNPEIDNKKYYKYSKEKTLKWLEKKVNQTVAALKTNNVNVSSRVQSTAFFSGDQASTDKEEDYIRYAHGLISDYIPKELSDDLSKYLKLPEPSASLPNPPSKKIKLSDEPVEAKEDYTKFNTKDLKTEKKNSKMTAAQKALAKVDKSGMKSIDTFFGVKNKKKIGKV
Chain of UniProt P11233 (P11233 whole entry, looked up): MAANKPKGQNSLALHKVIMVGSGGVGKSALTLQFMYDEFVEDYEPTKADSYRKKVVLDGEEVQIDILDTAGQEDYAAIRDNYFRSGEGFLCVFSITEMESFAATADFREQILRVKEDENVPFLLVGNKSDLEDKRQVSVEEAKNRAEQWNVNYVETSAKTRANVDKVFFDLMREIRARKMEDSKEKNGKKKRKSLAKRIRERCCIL
Chain of UniProt Q8NC44 (Q8NC44 whole entry, looked up): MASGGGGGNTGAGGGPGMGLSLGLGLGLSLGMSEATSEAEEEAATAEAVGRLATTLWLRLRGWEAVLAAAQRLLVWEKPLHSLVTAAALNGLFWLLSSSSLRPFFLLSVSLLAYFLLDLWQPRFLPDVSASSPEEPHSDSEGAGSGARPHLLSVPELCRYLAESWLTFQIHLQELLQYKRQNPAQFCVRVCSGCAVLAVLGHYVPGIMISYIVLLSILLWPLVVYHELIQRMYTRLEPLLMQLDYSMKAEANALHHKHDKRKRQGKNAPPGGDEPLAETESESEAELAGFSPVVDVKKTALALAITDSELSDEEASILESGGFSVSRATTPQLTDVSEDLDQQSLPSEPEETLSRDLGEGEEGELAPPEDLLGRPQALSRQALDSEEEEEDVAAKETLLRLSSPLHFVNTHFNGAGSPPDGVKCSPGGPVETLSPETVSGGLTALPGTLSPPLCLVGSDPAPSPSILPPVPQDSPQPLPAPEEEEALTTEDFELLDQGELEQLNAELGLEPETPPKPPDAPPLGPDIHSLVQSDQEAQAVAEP
Chain of UniProt P31949 (P31949 whole entry, looked up): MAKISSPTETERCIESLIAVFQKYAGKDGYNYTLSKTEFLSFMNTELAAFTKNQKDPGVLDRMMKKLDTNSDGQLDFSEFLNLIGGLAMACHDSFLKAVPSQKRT
Chain of UniProt Q8N122 (Q8N122 whole entry, looked up): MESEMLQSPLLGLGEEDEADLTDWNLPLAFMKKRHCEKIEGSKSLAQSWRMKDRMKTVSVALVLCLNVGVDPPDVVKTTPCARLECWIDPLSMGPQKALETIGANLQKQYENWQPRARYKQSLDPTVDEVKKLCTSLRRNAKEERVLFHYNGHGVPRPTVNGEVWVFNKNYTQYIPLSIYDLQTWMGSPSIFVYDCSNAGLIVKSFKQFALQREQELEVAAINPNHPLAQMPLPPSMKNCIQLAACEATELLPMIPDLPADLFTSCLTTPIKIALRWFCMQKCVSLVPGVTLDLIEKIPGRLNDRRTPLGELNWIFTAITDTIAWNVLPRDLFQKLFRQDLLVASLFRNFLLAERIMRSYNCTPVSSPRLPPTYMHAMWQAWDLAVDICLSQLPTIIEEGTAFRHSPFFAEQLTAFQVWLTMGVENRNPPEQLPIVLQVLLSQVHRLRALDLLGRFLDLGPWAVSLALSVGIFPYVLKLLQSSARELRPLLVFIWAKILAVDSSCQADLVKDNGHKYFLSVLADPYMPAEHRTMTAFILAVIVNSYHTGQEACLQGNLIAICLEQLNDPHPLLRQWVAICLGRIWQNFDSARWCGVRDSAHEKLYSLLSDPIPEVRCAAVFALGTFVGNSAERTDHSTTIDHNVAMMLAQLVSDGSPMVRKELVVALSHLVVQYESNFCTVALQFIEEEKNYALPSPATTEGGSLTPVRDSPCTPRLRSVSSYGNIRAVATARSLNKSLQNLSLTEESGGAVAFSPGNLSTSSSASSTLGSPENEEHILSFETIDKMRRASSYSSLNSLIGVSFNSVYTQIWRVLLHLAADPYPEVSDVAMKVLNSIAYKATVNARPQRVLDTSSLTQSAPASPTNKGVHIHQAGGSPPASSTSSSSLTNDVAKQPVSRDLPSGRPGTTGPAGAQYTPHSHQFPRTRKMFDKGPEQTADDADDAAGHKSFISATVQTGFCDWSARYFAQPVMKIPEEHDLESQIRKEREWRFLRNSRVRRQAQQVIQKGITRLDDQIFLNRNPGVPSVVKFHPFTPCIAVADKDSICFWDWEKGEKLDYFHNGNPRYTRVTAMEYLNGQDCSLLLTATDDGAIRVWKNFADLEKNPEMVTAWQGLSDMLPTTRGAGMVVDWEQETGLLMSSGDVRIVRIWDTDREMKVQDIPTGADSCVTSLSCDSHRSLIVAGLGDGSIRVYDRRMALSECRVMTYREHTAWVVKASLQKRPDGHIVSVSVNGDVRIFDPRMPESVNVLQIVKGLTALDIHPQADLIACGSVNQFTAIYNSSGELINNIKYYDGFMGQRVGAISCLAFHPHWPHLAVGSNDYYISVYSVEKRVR
Chain of UniProt Q9UL25 (Q9UL25 whole entry, looked up): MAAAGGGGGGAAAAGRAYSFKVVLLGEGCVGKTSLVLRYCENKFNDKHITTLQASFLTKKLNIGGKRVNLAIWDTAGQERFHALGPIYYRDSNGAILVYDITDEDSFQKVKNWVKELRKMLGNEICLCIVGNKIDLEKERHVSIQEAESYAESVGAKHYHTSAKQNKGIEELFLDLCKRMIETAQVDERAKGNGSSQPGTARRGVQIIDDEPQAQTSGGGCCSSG

These targets were tested with CS(=O)(=O)CCNCc1ccc(-c2ccc3ncnc(Nc4ccc(OCc5cccc(F)c5)c(Cl)c4)c3c2)o1 [lapatinib] (assay: log2 fold change, soluble protein after heating vs DMSO (PISA); higher = thermal stabilisation; K562 lysate, 10 uM; active = over 0.2 and 3.5 SD of the protein, either way, in both replicates (recomputed)).
In short: (§1)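 Following dounce homogenisation of K562 pellets in PBS pH 7.4 with 1 mM MgCl2, crude extract at 1 mg/mL protein was incubated for 30 min with 10 μM compound. Aliquots were then heated for 3 min over 48°C-58°C and pooled, NP-40 was added to 0.5% at 4°C, and soluble protein was recovered as the supernatant at 21,000xg for 90 min. Channel-sum-equalised TMTpro 16plex LC-MS/MS quantified this protein. Each value, from duplicates, is a log-two fold change in thermal stability relative to solvent controls.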
RPS26P11 (UniProt Q5JNZ5) was tested, and the log2 fold change was 0.024 (inactive).
In the case of RBM23 isoform 2 (UniProt Q86U06), the log2 fold change is reported as 0.056 (inactive).
For RBMX (UniProt P38159), the log2 fold change was 0.002 (inactive).
In the case of RNASEH2B (UniProt Q5TBB1), the log2 fold change is reported as 0.001 (inactive).
In the case of RNF168 (UniProt Q8IYW5), the log2 fold change is reported as -0.034 (inactive).
RALA (UniProt P11233) was tested, and the log2 fold change was -0.017 (inactive).
In the case of RPS4X (UniProt P62701), the log2 fold change is reported as -0.006 (inactive).
In the case of RETREG2 (UniProt Q8NC44), the log2 fold change is reported as -0.051 (inactive).
With SEC13 isoform 3 (UniProt P55735) the log2 fold change was 0 (inactive).
With RNF149 (UniProt Q8NC42) the log2 fold change was 0.073 (inactive).

What follows are targets tested with CS(=O)(=O)N1CCN(Cc2cc3nc(-c4cccc5[nH]ncc45)nc(N4CCOCC4)c3s2)CC1 [pictilisib] in the same assay as above.
In short: as §1
In the case of RDH10 (UniProt Q8IZV5), the log2 fold change is reported as -0.035 (inactive).
For RPTOR (UniProt Q8N122), the log2 fold change was -0.024 (inactive).
For SASS6 (UniProt Q6UVJ0), the log2 fold change was -0.056 (inactive).
With RBBP7 isoform 2 (UniProt Q16576) the log2 fold change was 0.027 (inactive).
With RAB21 (UniProt Q9UL25) the log2 fold change was -0.053 (inactive).
For RBSN (UniProt Q9H1K0), the log2 fold change was -0.024 (inactive).
With RECQL5 (UniProt O94762) the log2 fold change was 0.06 (inactive).
SAP30 (UniProt O75446) was tested, and the log2 fold change was -0.036 (inactive).
For R3HCC1 (UniProt Q9Y3T6), the log2 fold change was -0.049 (inactive).
For RPL31 (UniProt P62899), the log2 fold change was 0.009 (inactive).
With S100A11 (UniProt P31949) the log2 fold change was 0.006 (inactive).
In the case of RFC2 (UniProt P35250), the log2 fold change is reported as 0.015 (inactive).
For RPL27 (UniProt P61353), the log2 fold change was 0.008 (inactive).
For RXRB isoform 3 (UniProt P28702), the log2 fold change was -0.096 (inactive).
In the case of RIC1 (UniProt Q4ADV7), the log2 fold change is reported as -0.02 (inactive).
In the case of RAPGEF2, A0A2R8YGD3, the log2 fold change is reported as 0.015 (inactive).
With REEP5 (UniProt Q00765) the log2 fold change was -0.026 (inactive).
QTRT2 isoform 4 (UniProt Q9H974) was tested, and the log2 fold change was -0.037 (inactive).
RAP1GAP isoform 4 (UniProt P47736) was tested, and the log2 fold change was -0.018 (inactive).
In the case of REXO4 (UniProt Q9GZR2), the log2 fold change is reported as -0.128 (inactive).
For RIOK2 (UniProt Q9BVS4), the log2 fold change was 0.269 (inactive).
RNF17 (UniProt Q9BXT8) was tested, and the log2 fold change was 0.031 (inactive).
In the case of SCCPDH (UniProt Q8NBX0), the log2 fold change is reported as 0.006 (inactive).
In the case of RPS26P11 (UniProt Q5JNZ5), the log2 fold change is reported as -0.008 (inactive).
RBM23 isoform 2 (UniProt Q86U06) was tested, and the log2 fold change was -0.053 (inactive).
In the case of RBMX (UniProt P38159), the log2 fold change is reported as 0.012 (inactive).
In the case of RNASEH2B (UniProt Q5TBB1), the log2 fold change is reported as 0.039 (inactive).
In the case of RNF168 (UniProt Q8IYW5), the log2 fold change is reported as 0.063 (inactive).
With RALA (UniProt P11233) the log2 fold change was -0.022 (inactive).
With RPS4X (UniProt P62701) the log2 fold change was 0.009 (inactive).
With RETREG2 (UniProt Q8NC44) the log2 fold change was -0.037 (inactive).
With SEC13 isoform 3 (UniProt P55735) the log2 fold change was 0.023 (inactive).
For RNF149 (UniProt Q8NC42), the log2 fold change was -0.025 (inactive).

These targets were tested with C[C@@H](Oc1cc(-c2cnn(C3CCNCC3)c2)cnc1N)c1c(Cl)ccc(F)c1Cl [crizotinib] in the same assay as above.
In short: as §1
In the case of RDH10 (UniProt Q8IZV5), the log2 fold change is reported as 0.062 (inactive).
RPTOR (UniProt Q8N122) was tested, and the log2 fold change was -0.056 (inactive).
SASS6 (UniProt Q6UVJ0) was tested, and the log2 fold change was -0.01 (inactive).
RBBP7 isoform 2 (UniProt Q16576) was tested, and the log2 fold change was 0.008 (inactive).
With RAB21 (UniProt Q9UL25) the log2 fold change was -0.001 (inactive).
RBSN (UniProt Q9H1K0) was tested, and the log2 fold change was -0.012 (inactive).
In the case of RECQL5 (UniProt O94762), the log2 fold change is reported as 0.049 (inactive).
For SAP30 (UniProt O75446), the log2 fold change was 0.044 (inactive).
For R3HCC1 (UniProt Q9Y3T6), the log2 fold change was 0 (inactive).
With RPL31 (UniProt P62899) the log2 fold change was 0.016 (inactive).
For S100A11 (UniProt P31949), the log2 fold change was 0.02 (inactive).
In the case of RFC2 (UniProt P35250), the log2 fold change is reported as -0.046 (inactive).
For RPL27 (UniProt P61353), the log2 fold change was 0.013 (inactive).
With RXRB isoform 3 (UniProt P28702) the log2 fold change was -0.011 (inactive).
For RIC1 (UniProt Q4ADV7), the log2 fold change was -0.06 (inactive).
In the case of RAPGEF2, A0A2R8YGD3, the log2 fold change is reported as 0.024 (inactive).
For REEP5 (UniProt Q00765), the log2 fold change was 0.024 (inactive).
For QTRT2 isoform 4 (UniProt Q9H974), the log2 fold change was -0.018 (inactive).
For RAP1GAP isoform 4 (UniProt P47736), the log2 fold change was -0.044 (inactive).
For REXO4 (UniProt Q9GZR2), the log2 fold change was 0.017 (inactive).
In the case of RIOK2 (UniProt Q9BVS4), the log2 fold change is reported as 0.047 (inactive).
For RNF17 (UniProt Q9BXT8), the log2 fold change was 0.105 (inactive).
For SCCPDH (UniProt Q8NBX0), the log2 fold change was 0.394 (inactive).
For RPS26P11 (UniProt Q5JNZ5), the log2 fold change was -0.085 (inactive).
With RBM23 isoform 2 (UniProt Q86U06) the log2 fold change was -0.076 (inactive).
In the case of RBMX (UniProt P38159), the log2 fold change is reported as 0.022 (inactive).
RNASEH2B (UniProt Q5TBB1) was tested, and the log2 fold change was -0.049 (inactive).
RNF168 (UniProt Q8IYW5) was tested, and the log2 fold change was 0.027 (inactive).
For RALA (UniProt P11233), the log2 fold change was 0.012 (inactive).
For RPS4X (UniProt P62701), the log2 fold change was -0.024 (inactive).
With RETREG2 (UniProt Q8NC44) the log2 fold change was -0.074 (inactive).
In the case of SEC13 isoform 3 (UniProt P55735), the log2 fold change is reported as 0.058 (inactive).
With RNF149 (UniProt Q8NC42) the log2 fold change was -0.006 (inactive).
